Bioassay records: PubChem, National Center for Advancing Translational Sciences (NCATS)
LmPK inhibitor: LmPK (Leishmania mexicana) enzyme inhibition. purified LmPK, Kinase-Glo ATP luminescence, 1 h. Potency, µM (series often up to 57.5 µM), hits mostly inhibitors. hit rate 0.37% among 290,000. AID 1721
Target sequence (Q27686 whole entry, looked up): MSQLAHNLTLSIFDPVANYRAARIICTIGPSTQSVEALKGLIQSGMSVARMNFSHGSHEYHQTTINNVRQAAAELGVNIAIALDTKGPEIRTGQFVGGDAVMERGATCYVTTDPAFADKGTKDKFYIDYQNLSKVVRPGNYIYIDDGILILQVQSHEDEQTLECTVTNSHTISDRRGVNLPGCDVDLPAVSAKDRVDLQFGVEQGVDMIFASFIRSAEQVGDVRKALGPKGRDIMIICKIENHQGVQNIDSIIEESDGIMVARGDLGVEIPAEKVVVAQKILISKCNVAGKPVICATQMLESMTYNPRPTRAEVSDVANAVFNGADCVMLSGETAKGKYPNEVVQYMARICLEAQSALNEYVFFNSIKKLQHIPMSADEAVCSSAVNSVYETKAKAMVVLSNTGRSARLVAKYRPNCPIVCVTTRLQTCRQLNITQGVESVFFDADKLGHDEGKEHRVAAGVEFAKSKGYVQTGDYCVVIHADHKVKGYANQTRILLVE
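0.1 nM LmPK, 0.5 mM PEP, 0.1 mM ADP; 50 mM imidazole pH 7.2, 7 mM MgCl2, 50 mM KCl; 1 h RT. Kinase-Glo luminescence readout, normalized to no-enzyme (full inhibition) and uninhibited wells.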
CHX counter: counter-screen hit for Shiga toxin inhibitors, cycloheximide; cell reporter, cycloheximide protein synthesis inhibition counterscreen; max response, %; hit rate 12% among 300,000; AID 2314; in the data active = max response mostly above about 13%, no sharp cut-off; inactive = mostly below about 14%; note: read at 38.3 µM for the half of the compounds with a filed dose
Giardia FBPA inh: Giardia lamblia aldolase inhibition; Potency, µM (highest dose often 59.6 µM), hits mostly inhibitors; purified Giardia FBPA; AID 2451; A8B2U2; hit rate 0.71% among 290,000; note: nearly all actives have a fitted effect of over 55% in size
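40 nM FBPA preincubated 10 min at RT with compound (up to 57.5 uM final), then substrate plus GAPDH/TPI/NAD/arsenate coupling and diaphorase/resazurin added. Fluorescence read after 20 min at RT, 525/598 nm.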
Shiga toxin inh: inhibitors of Shiga toxin in Vero cells; hit rate 9.2% among 290,000; AID 2315; Vero cells, Shiga toxin protein synthesis inhibition reporter; inhibition, % at 38.7 µM; in the data active = inhibition mostly above about 28%, no sharp cut-off; inactive = mostly below about 43%
NS1 inh: influenza NS1 inhibition. Potency, µM (titrated, usually from 46.1 µM). hit rate 0.4% among 270,000. AID 2326; calls by dose curve; note: actives are rising curves; nearly all actives have a fitted effect of over 50% in size
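OD600 was taken as the measure of yeast growth restored by compound in an NS1-expressing S. cerevisiae strain. Cells had been washed out of glucose medium and diluted 1:100 into galactose -URA medium, pH 6.0.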
Of the large screens only hits and unclear results are named; the others gave an inactive call; ! = not confirmed by another sample. Hits are enriched below; roughly 14% of the tested compounds scored in any of these assays. Unless noted, calls come from the whole dose curve; as a rule, active = well fitted curve in the direction sought with a large enough effect; inconclusive = small, poorly fitted or top-dose-only effect, or another doubt; inactive = no such curve, though single readings can be large; an effect the other way counts as inactive or inconclusive.

CCC(=O)c1ccc(N2CCN(C(=O)c3cccs3)CC2)c(F)c1	CHX counter 21.3
O=C(CN1CCN(C(=O)c2ccco2)CC1)Nc1ccc(F)cc1F	CHX counter 24, Shiga toxin inh 36
O=C1CC(c2ccccc2)Oc2cc(O)cc(O)c21 (stereo unspecified)	CHX counter 16, Shiga toxin inh 57
CN(CC(=O)Nc1ccccc1Cl)C(=O)COC(=O)CN1C(=O)NC2(CCCC2)C1=O	none (no result: Giardia FBPA inh)
COC(=O)c1cc2c(s1)-c1cc(F)ccc1OC2	none
Clc1ccc(Oc2ccccc2)c2ncccc12	none
CC1=C(C)C[C@@]23CCCN2C(=O)CCC[C@H]3C1	none (no result: LmPK inhibitor, NS1 inh)
COC(=O)c1cc(C(=O)OC)cc(N2C(=O)CC(NNC(=O)c3ccccc3Br)C2=O)c1 (stereo unspecified)	none
Cc1cccc(-c2nc3cc(NC(=O)C4CCCO4)ccc3o2)c1 (stereo unspecified)	LmPK inhibitor inconclusive, CHX counter 67, Shiga toxin inh active
Cc1cccc(CNc2ncnc3ccc(-c4ccccc4C#N)cc23)c1	none (no result: LmPK inhibitor, CHX counter, Shiga toxin inh, NS1 inh)
C[C@H](NC(=O)OC(C)(C)C)C(=O)N/N=C/c1ccc2nccnc2c1	none
C=C(C)C(=O)/C=C/c1ccc(C(F)(F)F)cc1	none (no result: LmPK inhibitor, CHX counter, Shiga toxin inh, NS1 inh)
O=[N+]([O-])c1cccc(C(=Nc2ccccc2)NO)c1	none
COc1cccc(-c2cc(C(=O)NCC3CCCO3)c3cc(C)cc(C)c3n2)c1 (stereo unspecified)	CHX counter 12
COc1ccc2c(c1)/C(=N/OC(=O)c1cccs1)CCC2	CHX counter 42.3 (no result: NS1 inh)
Cc1ccc(OCC(=O)NCCNC(=O)c2ccco2)cc1C	none
Cc1noc(C)c1-c1cncnc1NC1CC1	none (no result: LmPK inhibitor, CHX counter, Shiga toxin inh, NS1 inh)
O=C(Cn1ncc2c3ccccc3n(Cc3ccccc3)c2c1=O)NCc1ccco1	none
CC(Oc1ccc(Cl)cc1Cl)C(=O)Nc1ncccn1 (stereo unspecified)	CHX counter 22
O=C(Nc1cccc(Br)c1)c1ccc(OC2CSC2)cc1	CHX counter 43, Shiga toxin inh 147 (no result: NS1 inh)
NC1(C(=O)O)CC(C(=O)O)C1 (stereo unspecified)	Giardia FBPA inh 5.6µM! (no result: LmPK inhibitor, CHX counter, Shiga toxin inh, NS1 inh)
CCN(CC)CC(=O)N1CCCC(N2CCN(c3cccc(C(F)(F)F)c3)CC2)C1 (stereo unspecified)	none
COc1cc(/C=C/c2ccc3cccc(O)c3n2)cc(Br)c1OC	CHX counter 78.3, Shiga toxin inh 163.7
Cc1cc(C)n2nc(C(=O)N/N=C/c3cccc(Cl)c3)nc2n1	CHX counter 9.4
Cc1ccccc1OCC(=O)N1CCCCCCC1	none
Cc1cc(C)n(-c2ccc(C(=O)NC(C)C)cc2)n1	none
Cc1cc(C)n(CCN(C)Cc2nc(Cc3ccccc3F)no2)n1	LmPK inhibitor 28µM
Cc1ccnc(NC(=O)CCCc2c[nH]c3ccccc23)c1	CHX counter 23, Shiga toxin inh 46 (no result: Giardia FBPA inh)
Cc1nc(NC(=O)c2ccc(Br)s2)sc1C(=O)N(C)C	CHX counter 44, Shiga toxin inh 50
O=C(c1cc2cc(F)ccc2[nH]1)N1CCc2ccccc2C1	CHX counter 19.6, Shiga toxin inh 64.5
COC(=O)C1CN(C(=O)COc2cc(C)cc(C)c2)c2ccccc2O1 (stereo unspecified)	none
O=C(Nc1cnn(Cc2ccc(F)cc2)c1)c1cc(-c2ccco2)on1	CHX counter 12 (no result: NS1 inh)
O=C(Nc1ccc(-c2cn3ccccc3n2)cc1)c1ccc(Cl)cc1	none
Nc1ccc2oc(-c3ccccc3Cl)cc(=O)c2c1O	CHX counter 50, Shiga toxin inh 43
CC(C)c1ccc(CN(C(=O)c2cccs2)C2CCS(=O)(=O)C2)cc1 (stereo unspecified)	none
COC(=O)c1cccc2c1-c1ccccc1/C2=N\NC(N)=O	none
O=C(Nc1ccccc1)c1cnc[nH]1	CHX counter 30, Shiga toxin inh 67
Cc1ccc(C(=O)NC2CCc3ccccc3C2=O)cc1 (stereo unspecified)	CHX counter 30.3, Shiga toxin inh 64.8 (no result: NS1 inh)
CC(C)CCn1cnc2c(sc3nc4c(cc32)CSC(C)(C)C4)c1=O	CHX counter 38, Shiga toxin inh 43
Cc1csc2ncc(C(=O)NCCc3ccccc3)c(=O)n12	CHX counter 45, Shiga toxin inh 48
